# Measured values reported in PubChem BioAssay.
# A number with no mark means an inactive call. How the calls were made is not given here.
# Target: Pantothenate synthetase (Mycobacterium tuberculosis (strain ATCC 25618 / H37Rv)) (UniProt P9WIL5)
# Assay: Coupled enzyme confirmation of inhibitors against recombinant Mtb PanC (AID 375);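 further: 0% = full reaction with vehicle and 100% = no enzyme background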
# Conditions: coupled enzyme assay; at 10 µM, hits give high values
# Sequence of Pantothenate synthetase (Mycobacterium tuberculosis (strain ATCC 25618 / H37Rv)) (P9WIL5 whole entry, looked up): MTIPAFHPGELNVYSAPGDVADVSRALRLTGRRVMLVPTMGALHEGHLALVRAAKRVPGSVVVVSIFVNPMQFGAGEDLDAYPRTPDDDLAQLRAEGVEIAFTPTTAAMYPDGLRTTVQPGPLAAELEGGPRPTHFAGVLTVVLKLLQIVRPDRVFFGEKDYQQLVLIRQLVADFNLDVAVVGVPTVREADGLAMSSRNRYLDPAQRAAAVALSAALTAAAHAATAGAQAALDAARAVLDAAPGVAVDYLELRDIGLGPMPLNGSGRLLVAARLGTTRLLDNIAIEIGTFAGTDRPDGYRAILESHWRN
row,SMILES,inhibition [%]
1,CCOC(=O)CCC(=O)c1c(C)oc2ccc(OC)cc12,4
2,Cc1cc(=O)oc2cc(OCC(=O)OCc3nnc(-c4ccccc4)o3)ccc12,1
3,O=C(c1sc2ccccc2c1Cl)N(Cc1cccs1)C1CCS(=O)(=O)C1 (stereo not drawn),0
4,CCOC(=O)CSc1nc(N)c2c3c(sc2n1)CCCC3,0
5,Cc1ccc2nc(SC(C)C(=O)N3CCCC3)[nH]c2c1 (stereo not drawn),2
6,CC(C)(CO)NC(=O)CCCOc1ccc(Cl)cc1Cl,0
7,OC1(c2cccc(C(F)(F)F)c2)CCN(c2ccc(-c3ccccc3)nn2)CC1,0
8,Cc1cccc(NC(=O)CC2NC3CCCCC3NC2=O)c1 (stereo not drawn),0
9,O=C(CN1C(=O)CC(c2ccco2)Sc2ccccc21)Nc1ccc2c(c1)OCCO2 (stereo not drawn),3
10,Cc1cccc2cc(CN(CCN3CCCC3)C(=O)NC3CCCCC3)c(=O)[nH]c12,0
11,Cc1ccc(-n2c(C)cc3c2CCCC3=O)cc1,0
12,Cc1ccccc1NC(=O)N1C2CCCC1CC(NC(=O)C1CC1)C2 (stereo not drawn),14
13,COc1ncnc2c1N=C1CC(C)(C)CC(N)=C1S2,0
14,Cn1c(=O)c(=O)n(C)c2cc(S(=O)(=O)Nc3ccc4c(c3)OCCO4)ccc21,6
15,CCC(C)NC(=O)c1cc(CC(C)C)on1 (stereo not drawn),2
16,COCCNC(=O)c1c(N)n(/N=C/c2cccs2)c2nc3ccccc3nc12,0
17,CN(C)S(=O)(=O)c1ccc(Oc2ccc(S(=O)(=O)N(C)C)cc2)cc1,4
18,O=C(c1ccco1)N1CCN(C(=O)c2sccc2-c2ccccc2)CC1,0
19,O=C1NCCCc2c1no[n+]2[O-],18
20,O=C(CS(=O)(=O)Cc1ccccc1)N1CCc2ccccc2C1,1
21,Cc1cc2cc(CNC(=O)c3ccc4c(c3)OCO4)ccc2[nH]1,0
22,COc1cccc(-c2cc(C(F)(F)F)nc(NCc3ccco3)n2)c1,0
23,Cc1ccc(NC2=NC(c3ccccc3)n3c(nc(C)cc3=O)N2)cc1 (stereo not drawn),13
